CYP2C9 act: activators of human CYP2C9 | P11712 | recombinant CYP2C9, luciferin-H conversion, luminescence; stronger effect = higher value; factor 1 = untreated enzyme, 0 = blocked | activation factor at 5 µM | hit rate 1.4% among 96,000;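 active means activation factor of 2 or more for CYP2C9 at a 5 µM dose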
Mac1 fbg enh: enhancers of human CD11b/CD18 binding to fibrinogen; P05107+P11215; K562 CD11b/CD18 adhesion to fibrinogen, ATPlite luminescence; activation, % at 10 µM; hit rate 0.07% among 93,000; AID 1499;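 active means 10 µM primary screen giving 50% or more activity, confirmed by 40% or more on retest at that dose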
CYP2C19 act: activators of human cytochrome P450 2C19 | P33261 | recombinant CYP2C19, luciferin-H EGE luminescence; stronger effect = higher value; 0 = fully inhibited enzyme, 1 = untreated enzyme | activation factor at 5 µM | 96,000 tested, under 10 active;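 active means activation factor of at least 2 at 5 µM in the primary screen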
Target sequence (P33261 whole entry, looked up): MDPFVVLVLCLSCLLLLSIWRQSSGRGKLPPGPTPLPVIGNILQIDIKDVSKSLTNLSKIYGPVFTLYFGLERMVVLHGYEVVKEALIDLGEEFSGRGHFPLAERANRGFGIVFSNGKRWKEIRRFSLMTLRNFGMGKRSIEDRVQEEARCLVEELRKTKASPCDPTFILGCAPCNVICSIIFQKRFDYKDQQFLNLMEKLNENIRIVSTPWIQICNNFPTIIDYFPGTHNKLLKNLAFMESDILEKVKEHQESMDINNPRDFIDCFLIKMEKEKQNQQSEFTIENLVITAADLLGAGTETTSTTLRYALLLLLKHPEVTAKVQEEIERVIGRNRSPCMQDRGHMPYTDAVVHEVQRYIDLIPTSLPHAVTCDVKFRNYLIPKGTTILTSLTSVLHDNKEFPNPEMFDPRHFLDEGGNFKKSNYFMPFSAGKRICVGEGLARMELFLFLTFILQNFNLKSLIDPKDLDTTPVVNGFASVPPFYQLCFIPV
CD11b adhes inh: inhibitors of human CD11b/CD18 binding to fibrinogen. P05107+P11215. K562 CD11b/CD18 adhesion to fibrinogen, ATPlite luminescence; Mn2+ added to activate the integrin. inhibition, % at 10 µM. hit rate 0.54% among 93,000. AID 1497;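 active means primary inhibition of 50% or more at 10 µM, then 40% or more on retest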
CYP2C19 inh: human CYP2C19 inhibition | inhibition, % at 5 µM | hit rate 21% among 96,000 | AID 778 | P33261 | CYP2C19 Supersomes, luciferin-H EGE luminescence, 30 min;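 active means CYP2C19 inhibition above a set limit at 5 µM in the primary screen, cut at about 50% in these data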
CYP2C9 inh: inhibitors of human CYP2C9; P11712; inhibition, % at 5 µM; hit rate 20% among 96,000; AID 777; CYP2C9 Supersomes, luciferin-H conversion, luminescence;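 active means blocking of liver enzyme CYP2C9 beyond about 50% at 5 µM, limit read from the data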
A number is an active result; . = inactive; / = no result given. Hits are enriched below; roughly 28% of the tested compounds scored in any of these assays.

SMILES	CYP2C9 act	Mac1 fbg enh	CYP2C19 act	CD11b adhes inh	CYP2C19 inh	CYP2C9 inh
CCCc1ccc(C(=O)N2CCN(c3ccccc3OCC)CC2)cc1	.	.	.	.	88	76
CCCCn1nc2cc(C(=O)NCc3ccc(OC(F)(F)F)cc3)ccc2c1OC	.	/	.	/	.	.
O=C(CNS(=O)(=O)c1ccc2ccccc2c1)OCc1csc(-c2ccccc2)n1	/	.	/	.	/	/
O=C(Cc1ccccc1)NCC(=O)OCC(=O)c1cccs1	.	.	.	.	.	.
Cc1cc(Cl)c(S(=O)(=O)N2CCN(c3cccc(C)c3C)CC2)cc1OCC(N)=O	.	.	.	.	.	.
O=c1[nH]cnc2c1C1(CCCC1)Cc1ccccc1-2	.	/	.	/	88.3	.
O=C(NC1CC2CCC1C2)C1COc2ccccc2O1 (centres undefined)	.	.	.	.	52.3	.
CCN(CC)C(=O)Oc1ccccc1NC(C)=O	.	/	.	/	.	.
CC(=O)OC1CC(n2ccc(NC(=O)c3ccccc3)nc2=O)OC1CO (centres undefined)	.	.	.	.	.	.
CC1CCN(c2cc(N3CCC(C)CC3)c([N+](=O)[O-])cc2/C=C(\C#N)c2nn(-c3ccccc3)c(N)c2C#N)CC1	.	/	.	/	51.0	80.8
O=c1c2cnn(-c3ccccc3)c2ncn1Cc1cccnc1	.	/	.	/	.	.
Cc1ccccc1C(=O)NC(=S)Nc1sc2c(c1C#N)CCCC2	.	.	.	.	.	74
CCCCn1nc(NC(=O)c2cccs2)c2cc3ccccc3nc21	.	.	.	.	.	.
Cc1noc(C)c1COc1ccc(C(=O)NCc2ccccn2)cc1	.	.	.	.	.	.
Cc1c(C(c2ccc([N+](=O)[O-])cc2)c2c(C)n(C)n(-c3ccccc3)c2=O)c(=O)n(-c2ccccc2)n1C	.	/	.	/	.	.
c1ccc(Oc2cccc(CN3CCCCC3)c2)cc1	.	.	.	.	50	.
CC(=O)Nc1cccc(C(=O)Nc2ccccc2N2CCOCC2)c1	.	.	.	.	.	.
COc1ccc(Cn2nnnc2C(c2ccc(N(C)C)cc2)N2CCC(C)CC2)cc1 (centres undefined)	.	.	.	.	58	52
Cn1c(=O)c2c(ncn2CCCNC2=CC(C)(C)CC(=O)C2)n(C)c1=O	.	.	.	.	.	.
COc1cccc(C(=O)Nc2ccc(-c3nnc(-c4ccco4)o3)cc2)c1	.	/	.	/	65.2	.
O=C(COC(=O)Cn1cnc2ccccc21)NCCc1ccc(Cl)cc1	.	.	.	.	.	.
CCOC(=O)C(CO)(NC(C)=O)C(=O)OCC	.	.	.	.	.	.
COc1ccc(N=CC2=C(O)c3ccccc3C2=O)c(OC)c1	.	/	.	/	77.7	.
CC(C)(C)c1ccc(C(=O)OCCNC(=O)c2c(Cl)nc3ccccn23)cc1	.	.	.	.	59.1	92.4
Cc1onc(-c2ccccc2)c1C(=O)OCC(=O)c1ccccc1	.	.	.	.	69	54
SMILES	CYP2C9 act	Mac1 fbg enh	CYP2C19 act	CD11b adhes inh	CYP2C19 inh	CYP2C9 inh
CC(C)CC(=O)c1c[nH]c(C(=O)NCC2CCCO2)c1 (centres undefined)	.	.	.	.	.	.
Cn1c(=O)c2c(SCc3ccccn3)nc(CC(C)(C)C)nc2n(C)c1=O	.	.	.	.	.	82
COc1ccc(-c2nc3cc(NC(=O)Cc4ccc(OC)c(OC)c4)ccc3o2)cc1	.	/	.	/	57.0	55.3
COC(=O)c1c(C)[nH]c(C(=O)/C=C/c2cccc(Cl)c2)c1C	/	.	/	.	/	/
N/C(=N\c1nc(C(F)(F)F)cc(=O)[nH]1)Nc1ccc(Cl)cc1	/	.	/	.	/	/
CCc1ccc(NC(=O)CSc2nnc(-c3cccs3)n2CC)cc1	.	.	.	.	.	52
C=CCn1c(=O)c2ccccc2n2c(SCc3c(C(=O)OCC)oc4ccccc34)nnc12	.	.	.	.	58.8	60.3
Cc1ccc(Nc2nc(N)nc(CSc3nnc(-c4ccncc4)o3)n2)cc1	.	.	.	.	.	.
COc1ccccc1/C=C/C=N/NC(=O)CCn1nnc2ccccc21	/	.	/	.	/	/
CCOc1ccc(N(CC(=O)N2CCc3ccccc32)S(=O)(=O)c2c(C)noc2C)cc1	.	.	.	.	.	.
CCCCn1nc2cc(C(=O)NCC34CC5CC(CC(C5)C3)C4)ccc2c1OCC	.	.	.	.	.	71.2
O=C(/C=C/c1cccnc1)c1ccc(NC(=O)c2cccc(Br)c2)cc1	.	72	.	.	.	70
O=C(Nc1ccc(-c2nc3ncccc3o2)cc1)c1ccco1	.	.	.	.	.	.
CCOc1ccccc1Nc1nc(N)nc(CN(C)C2CCCCC2)n1	.	.	.	.	.	.
